Giardia killer: Small Molecules that selectively kill Giardia lamblia: qHTS | activity change, % at 7.66 µM, hits read low | 340,000 compounds, 0.15% hits | AID 540267, 2011 | Giardia lamblia trophozoite viability; in the data active = activity change below about -80%; inconclusive = between about -30% and that limit;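 note: parasites exposed to compound for two days anaerobically before the ATP read; % is set by controls: 0 for no effect and ±100 for the full control effect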
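Luminescence from cellular ATP indicates surviving trophozoites (100 cells/well) following 48 hrs anaerobic compound treatment at 37 deg C; signal develops 15-30 min at room temperature.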
TGFb inhibitor: qHTS for Inhibitors of TGF-b. HepG2 CAGA-GFP TGF-b/SMAD3 reporter, GFP fluorescence, 18 h; TGF-beta stimulated, 500 pg/mL final. Potency, µM (top dose mostly 46.1 µM), inactives show at the highest dose activity, negative = inhibition, hits mostly inhibitors. 410,000 compounds, 1.2% hits. AID 588855, 2011; note: potency is the fitted concentration of half-maximal effect; % is set by controls: 0 for no effect and ±100 for the full control effect; nearly all actives have a fitted effect of over 65% in size
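HEPG2 CAGA-GFP cells (1000/well, DMEM with 1% FBS) were pre-incubated 2 h at 37 degrees C, given compound by pin tool, then stimulated with TGF-beta at 500 pg/mL final for 18 h before per-cell GFP fluorescence imaging.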
HT1080 IDH1KD tx: qHTS for induction of synthetic lethality in tumor cells producing 2HG: qHTS for the HT-1080-IDH1KD cell line; HT-1080 IDH1 knockdown viability, ATP luminescence, 48 h; AID 686971, 2013; Potency, µM (titrated, usually from 46.1 µM), without a hit: at the top dose activity, negative = toxicity, most hits filed as cytotoxic; 360,000 compounds, 2% hits;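 note: potency is the fitted concentration of half-maximal effect; 0% = DMSO wells and -100% = cell-free medium wells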
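Assay cells: HT-1080 with IDH1 knockdown, 750 per well, RPMI/5% FBS. Exposure: 48 h at 37 °C following 2 h pre-incubation. Read: CellTiter-Glo luminescence; fitted concentration-response, curve class assigned.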
HepG2 tox-1: qHTS for Inhibitors of TGF-b: Cytotox Counterscreen. HepG2 CAGA-GFP viability, ATP luminescence, 18 h. Potency, µM (top dose mostly 46.1 µM), for inactives: at the highest dose activity change, negative = cytotoxicity, actives largely listed as cytotoxic. 410,000 compounds, 0.76% hits; note: potency is the fitted concentration of half-maximal effect
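CellTiter-Glo luminescence gave cytotoxicity after 18 hours at 37 degrees C. The cells were HepG2 CAGA-GFP in 1% FBS DMEM, stimulated with 500 pg/mL TGF-beta after compound addition. %Activity was normalised to no-cell wells (complete cell-killing) and DMSO (no toxicity), and curves were fitted and classified.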
HT1080-NT tox: qHTS for induction of synthetic lethality in tumor cells producing 2HG: qHTS for the HT-1080-NT fibrosarcoma cell line | HT-1080-NT fibrosarcoma viability, CellTiter-Glo ATP luminescence, 48 h | Potency, µM (series often up to 46.1 µM), without a hit: at the top dose activity, negative = less viability, hits mostly cytotoxic | 360,000 compounds, 1.6% hits | AID 686970, 2013;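 note: NT is the 2HG producing partner of a matched IDH1 knockdown line; potency is the fitted concentration of half-maximal effect; 0% = DMSO-treated cells and -100% = media-only wells without cells; nearly all actives have a fitted effect of over 55% in size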
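Luminescent CellTiter-Glo readout after 48 hours of compound exposure at 37 degrees C defined viability of HT-1080-NT cells. Activity was normalized to DMSO wells and cell-free media wells; concentration-response curves were fitted and assigned curve classes.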
IL-1B inflam inh: qHTS for Inhibitors of Inflammasome Signaling: IL-1-beta AlphaLISA Primary Screen. THP-1 LPS/ATP IL-1B secretion, AlphaLISA, 16 h; stronger effect = lower value. activity change, % at 57.5 µM. 360,000 compounds, 4.7% hits. AID 743279, 2014; in the data active = activity change below about -50%; inconclusive = mostly about -30% to -49%; note: % is set by controls: 0 for no effect and ±100 for the full control effect
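Secreted IL-1B measured by AlphaLISA bead assay after 16 h compound exposure of THP-1 cells; compounds (final up to 57.5 uM) added 1 h before LPS (250 ng/mL) and ATP (1.25 mM) stimulation; lower signal means less secretion.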
TGFb CAGA inh: qHTS for Inhibitors of TGF-b: Confirmation of Cherry Picks | 1,600 compounds, 63% hits | HepG2 CAGA-GFP TGF-b reporter, GFP fluorescence, 18 h; cells stimulated with TGF-beta, 500 pg/mL | AID 720534, 2013 | shares compounds with TGFb inhibitor | Potency, µM (doses to about 46.1 µM), for the others: at the highest dose activity, negative = inhibition, usual class: inhibitors; note: potency is the fitted concentration of half-maximal effect; % is set by controls: 0 for no effect and ±100 for the full control effect; nearly all actives have a fitted effect of over 65% in size
HepG2 tox-2: qHTS for Inhibitors of TGF-b: Cytotox Counterscreen for Cherry Picks; 1,600 compounds, 27% hits; AID 720535, 2013; Potency, µM (titrated, usually from 46.1 µM), for the others: at the highest dose activity, negative = cytotoxicity, hits mostly inhibitors; HepG2 CAGA-GFP viability, ATP luminescence, 18 h; cells stimulated with TGF-beta, 500 pg/mL; shares compounds with TGFb inhibitor; note: potency is the fitted concentration of half-maximal effect; % is set by controls: 0 for no effect and ±100 for the full control effect; nearly all actives have a fitted effect of over 70% in size
TGFb CCL64 inh: qHTS for Inhibitors of TGF-b: CCL64 Cells Orthogonal Assay for Cherry Picks; shares compounds with TGFb inhibitor; AID 720536, 2013; 1,600 compounds, 41% hits; CCL64 CAGA-GFP reporter, TGF-b stimulated, GFP fluorescence, 18 h; Potency, µM (series often up to 46.1 µM), without a hit: at the top dose activity, negative = inhibition, usual class: inhibitors; note: potency is the fitted concentration of half-maximal effect; nearly all actives have a fitted effect of over 65% in size
COP TGFb inh: qHTS for Inhibitors of TGF-b: Hit Validation in HepG2 Cells using COP promoter; HepG2 COP-GFP TGF-b reporter, GFP fluorescence, 18 h; cells stimulated by added recombinant TGF-beta; Potency, µM (doses to about 46.1 µM), for the others: top-dose activity, negative = inhibition, most hits filed as inhibitors; shares compounds with TGFb inhibitor; 1,600 compounds, 3% hits; note: potency is the fitted concentration of half-maximal effect; nearly all actives have a fitted effect of over 70% in size
* marks the source's active call; other numbers are inactive results; u = inconclusive; x = no result given; ! = repeats disagree. A selection: hits, their analogues and other compounds. The true share with any hit is near 6.5%. Unless noted, calls come from the whole dose curve; as a rule, active = well fitted curve in the direction sought with a large enough effect; inconclusive = small, poorly fitted or top-dose-only effect, or another doubt; inactive = no such curve, though single readings can be large; an effect the other way counts as inactive or inconclusive.

SMILES | Giardia killer | TGFb inhibitor | HT1080 IDH1KD tx | HepG2 tox-1 | HT1080-NT tox | IL-1B inflam inh | TGFb CAGA inh | HepG2 tox-2 | TGFb CCL64 inh | COP TGFb inh
O=C1NCN(c2ccccc2)C12CCN(C(c1cc3ccccc3o1)c1nnnn1Cc1ccccc1)CC2 (centres undefined) | x | 14µM* | u | 0% | u | u | 21µM* | -20% | 15µM* | 5%
Cc1cc(Br)c(NC(=O)CN2CC=C(c3ccccc3)CC2)c(Br)c1 | 6 | -18% | -5% | -22% | -7% | -28 | x | x | x | x
CCOC(=O)[C@]12Cc3cc(N(C)C)ccc3[C@H]1N(Cc1ccccc1)C(=O)c1ccccc12 | 4 | u | -4% | -4% | -8% | -8 | x | x | x | x
O=C1NCN(c2ccccc2)C12CCN(C(CCc1ccccc1)c1nnnn1Cc1ccccc1)CC2 (centres undefined) | x | 18µM* | u | -1% | u | u | 15µM* | u | 12µM* | 76%
CCC1CN2CCc3cc(OC)c(OC)cc3C2CC1CC1NCCc2c1[nH]c1ccc(O)cc21 (centres undefined) | 16 | 0.089µM* | 0.18µM* | -9% | 0.41µM* | -101* | 0.018µM* | 1µM* | 0.037µM* | 52%
C=CCOC(=O)C1=C(C)OC(N)=C(C#N)C12C(=O)N(CN1CCOCC1)c1ccccc12 (centres undefined) | -6 | -7% | -9% | 0% | -2% | 11 | x | x | x | x
CCC(=Nc1ccc(OC)cc1OC)c1c(O)n(C2CCCCC2)c(=O)[nH]c1=O | 1 | u | -22% | -9% | -13% | -2 | x | x | x | x
O=C(N/N=C\C1C(=O)NC(=S)N(c2ccccc2)C1=O)c1ccc(O)cc1 (centres undefined) | -10 | -2% | 21% | 0% | 8% | 11 | x | x | x | x
CC1CCC/C=C/C2CC(O)CC2C(O)/C=C/C(=O)O1 (centres undefined) | -10 | 0.11µM* | u | -39% | u | -56* | 0.065µM* | u | u | 67%
O=C1NCN(c2ccccc2)C12CCN(C(c1ccccc1)c1nnnn1Cc1ccccc1)CC2 (centres undefined) | x | 11µM* | u | 4% | -29% | -13 | 18µM* | -12% | 12µM* | -1%
O=C1NCN(c2ccccc2)C12CCN(C(CCc1ccccc1)c1nnnn1-c1ccc3c(c1)OCCO3)CC2 (centres undefined) | x | 13µM* | -29% | 4% | u | -18 | u | -7% | 4.1µM* | 6%
O=[N+]([O-])c1cnc[nH]1 | u | 22% | x | 4% | x | -6 | x | x | x | x
Cc1ccc2c(c1)C1CN(C)CCC1N2C(=O)CCCN1C(=O)c2cccc3cccc(c23)C1=O (centres undefined) | 0 | u | u | -24% | x | -14 | x | x | x | x
NC(=O)c1c(Br)n(C2OC(CO)C(O)C2O)c2ncnc(N)c12 (centres undefined) | -16 | 1.4µM* | 7.3µM* | -18% | u | -76* | 2.1µM* | u | u | 20%
CNc1ccc2oc(C[C@H]3O[C@@]4(CC[C@H]3C)O[C@H]([C@H](C)C(=O)c3ccc[nH]3)[C@H](C)C[C@H]4C)nc2c1C(=O)O | -4 | 5µM* | 2.1µM* | 7.1µM* | 1.5µM* | 39 | 2.1µM* | 1.5µM* | 1µM* | 6.5µM*
Cc1cc([N+](=O)[O-])c(Cl)cc1NC(=O)C(C)C | -20 | u | 13% | 10% | 16% | -9 | x | x | x | x
N#Cc1cn(C2OC(CO)C(O)C2O)c2ncnc(N)c12 (centres undefined) | 0 | 0.1µM* | 0.21µM* | -36% | u | -108* | 0.23µM* | 0.15µM* | 0.1µM* | 12%
CC(=O)c1cn(Cc2ccc(F)cc2)c2ccccc12 | -10 | u | -16% | -25% | -5% | 30 | 9.2µM* | 4.1µM* | 3% | 17%
Oc1c(Br)cc(-c2ccccc2)cc1Br | -14 | 4% | 1% | 3% | -1% | -9 | x | x | x | x
CNc1cc(Cl)c2nonc2c1[N+](=O)[O-] | 7 | 5.6µM* | 5.8µM* | -137% | 3.3µM* | -105* | 3.3µM* | 13µM* | 2.6µM* | u
NC(=O)c1cn(C2OC(CO)C(O)C2O)c2ncnc(N)c12 (centres undefined) | -14 | 0.11µM* | 0.12µM* | -47% | 0.33µM* | -81*! | 0.092µM* | 0.065µM* | 0.23µM* | -12%
CSCCC(c1nnnn1C1CCCCC1)N1CCC2(CC1)C(=O)NCN2c1ccccc1 (centres undefined) | x | u | 14% | -9% | 28% | 5 | x | x | x | x
c1ccc(Nc2ccc(Nc3ccccc3)cc2)cc1 | -3 | 1% | -14% | -15% | -26% | -25 | x | x | x | x
